# ATXN2 expr inh = ATXN2 expression inhibition | HEK-293 ATXN2-luciferase reporter, luminescence, 24 h | Potency, µM (highest dose often 57 µM), usual class: inhibitors | actives 0.72% (n = 360,000) | AID 1745845; further: nearly all actives have a fitted effect of over 55% in size
#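 qHTS (up to 57 uM final) was run with 24 h compound exposure of reporter cells at 37 °C. Each well was multiplexed: SteadyGlo luminescence measured ATXN2-luciferase expression after a fluorogenic Gly-Phe-AFC viability readout (25 uM final).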
# USP2a inh = USP2a (human) protease inhibition. O75604. USP2 core, Ub-CHOP2 coupled fluorogenic reporter, 485/531. Potency, µM (doses to about 38.3 µM), usual class: inhibitors. actives 0.01% (n = 330,000). AID 463254
#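 USP2 core (10nM final) preincubated 30min RT with compound in 20mM Tris-HCl pH 8.0, 2mM CaCl2, 2mM beta-mercaptoethanol, 0.05% CHAPS; 25nM Ub-CHOP2 plus 25nM reporter substrate added, fluorescence (Ex485/Em531) read after 60min.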
# S2 tox = cell viability loss in ATXN counter-screen; S2 cells (HEK-293 line with an ATXN2-luciferase reporter) viability, CellTiter-Fluor protease fluorescence, 24 h; Potency, µM (titrated, usually from 56.7 µM), usual class: cytotoxic; actives 0.49% (n = 400,000); further: nearly all actives have a fitted effect of over 40% in size
# IL1B secr inh = blocks inflammasome-driven IL-1 beta release; THP-1 LPS/ATP IL-1B secretion, AlphaLISA, 16 h; hits give low values; activity change, % at 57.5 µM; actives 4.7% (n = 360,000); in the data active means activity change below about -50%; inconclusive means mostly about -30% to -49%
#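 Secreted IL-1B measured by AlphaLISA bead assay after 16 h compound exposure of THP-1 cells; compounds (final up to 57.5 uM) added 1 h before LPS (250 ng/mL) and ATP (1.25 mM) stimulation; lower signal means less secretion.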
# USP1 inh = inhibitors of human USP1/UAF1 deubiquitinase; AID 743255; O94782; actives 0.23% (n = 390,000); recombinant USP1/UAF1, Ub-Rhodamine cleavage fluorescence; Potency, µM (titrated, usually from 57.1 µM), most hits filed as inhibitors; further: nearly all actives have a fitted effect of over 60% in size
# Target sequence (O94782 whole entry, looked up): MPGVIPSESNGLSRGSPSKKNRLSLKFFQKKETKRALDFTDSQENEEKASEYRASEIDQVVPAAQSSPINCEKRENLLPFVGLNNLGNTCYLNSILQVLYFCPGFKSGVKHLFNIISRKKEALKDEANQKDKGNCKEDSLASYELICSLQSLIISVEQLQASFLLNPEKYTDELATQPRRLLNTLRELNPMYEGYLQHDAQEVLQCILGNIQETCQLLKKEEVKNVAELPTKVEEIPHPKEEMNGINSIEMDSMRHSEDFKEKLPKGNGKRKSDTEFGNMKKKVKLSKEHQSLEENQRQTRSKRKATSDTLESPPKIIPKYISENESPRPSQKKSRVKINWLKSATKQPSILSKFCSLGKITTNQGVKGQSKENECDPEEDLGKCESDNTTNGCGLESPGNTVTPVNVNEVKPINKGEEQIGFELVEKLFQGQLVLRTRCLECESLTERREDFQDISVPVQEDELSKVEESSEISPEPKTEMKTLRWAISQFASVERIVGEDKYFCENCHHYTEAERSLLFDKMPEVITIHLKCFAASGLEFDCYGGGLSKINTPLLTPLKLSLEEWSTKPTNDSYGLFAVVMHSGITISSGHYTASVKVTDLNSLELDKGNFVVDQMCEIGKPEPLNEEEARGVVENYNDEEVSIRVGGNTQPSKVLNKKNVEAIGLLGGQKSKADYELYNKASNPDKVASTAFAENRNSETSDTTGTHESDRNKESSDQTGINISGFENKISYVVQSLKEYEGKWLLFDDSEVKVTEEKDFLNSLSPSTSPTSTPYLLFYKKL
#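 In this screen, compounds sit with the deubiquitinase complex (1nM) for 15 min at room temperature before Ub-Rho is added at 150nM final. Fluorescence rise is then followed for 6 reads every 60 seconds.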
# Hits are given with their value; . = inactive; ? = inconclusive; / = not tested or not shown; [ ] = another dose, or the depositor's remark. Hits are enriched below; roughly 4.8% of the tested compounds scored in any of these assays. Unless noted, the call rests on the fitted dose curve; in most records, active means well fitted curve in the direction sought with a large enough effect; inconclusive means small, poorly fitted or top-dose-only effect, or another doubt; inactive means no such curve, though single readings can be large; an effect the other way counts as inactive or inconclusive.
SMILES,ATXN2 expr inh,USP2a inh,S2 tox,IL1B secr inh,USP1 inh
CC1=CC(C)(C)Nc2ccc(OC(=O)CN3C(=O)c4ccccc4C3=O)cc21,28.2µM,.,/,-99.9,?
CC(C)C(=O)N1CCN(c2ccccc2NC(=O)c2ccc3c(c2)OCCO3)CC1,.,/,.,.,.
O=C(CCN1C(=O)/C(=C/c2ccccc2)SC1=S)N1CCCCCC1,?,.,?,-100.8,.
Fc1ccc(-c2csc(-c3ccncc3)n2)cc1,.,.,.,.,.
O=C(Cc1ccc([N+](=O)[O-])cc1)N1CCCCCC1,.,.,.,.,.
Cc1ccc(NC(=O)c2nc[nH]c2C(=O)NCCCCCNC(=O)OC(C)(C)C)cc1,?,.,/,-62,?
NC1(C(=O)O)CSSC1,?,/,?,-77.2,.
COc1ccc2c(c1)CC[C@H]1[C@@H]2CC[C@]2(C)[C@@H](NCCCCCCN3C(=O)C=CC3=O)CC[C@H]12,.,/,/,/,/
CCOC(=O)Nc1ccc2c(c1)N(C(=O)CCN(C)C)c1ccccc1CC2,.,.,.,-68.7,.
CCc1ccc(-c2cc(C)no2)cc1S(=O)(=O)N1CCCN(Cc2ccc(F)cc2)C1,.,.,.,-51.7,.
COc1ccc(N(CC(=O)Nc2ccc(C)c(C)c2)S(=O)(=O)c2c(C)n[nH]c2C)cc1,.,.,.,-124.1,.
Cc1ccc(-c2csc3ncnc(Sc4nnc(CN5CCCCCC5=O)o4)c23)cc1,28µM,.,/,-98,.
O=C1C=C(c2ccc(C(=O)O)cc2)C[C@@H](c2ccc(F)cc2)C1,.,.,.,.,.
N=c1n(Cc2ccc(Cl)cc2)c2ccccc2n1CC(O)COc1ccccc1 (centres undefined),?,.,/,-97.5,.
COc1cc(=O)n2c(c1C(=O)N(C)Cc1nonc1C)CCN(Cc1ccsc1)CC2,/,/,.,/,/
CSc1ccc(/C=C/C(=O)c2c(O)cc(C)oc2=O)cc1,.,.,.,.,.
COc1ccc(/C=C/C(=O)c2ccc(O)cc2)cc1CN1CCOCC1,.,.,?,-133,.
COc1cc(OC)c2c(-c3ccccc3)cc(=O)oc2c1C(CCN1CCCC(C)C1)c1ccc2c(c1)OCO2 (centres undefined),?,.,10µM,.,.
O=C(Nc1nnc(SCc2ccc(F)cc2)s1)C1Cc2ccccc2CN1C(=O)c1ccco1 (centres undefined),.,.,.,-78,.
Cc1ccc(OCCn2c(C3CC(=O)N(Cc4ccc(F)cc4)C3)nc3ccccc32)c(C)c1 (centres undefined),?,/,?,/,.
CCOc1ccc(/C=C/c2nc(C#N)c(NCCCN(C)C)o2)cc1,.,.,.,-76,.
COC(=O)c1ccc2nc(-c3cccc(Br)c3)c(Cc3ccsc3)n2c1,.,/,.,.,/
CSc1ccc(CN2CCOc3ccc(CN4CCCCC4CO)cc3C2)cc1 (centres undefined),/,/,.,/,/
Cc1ccc(C)c(NC(=O)CN(C)C(=O)c2ccc3[nH]c4c(c3c2)CC(C)CC4)c1 (centres undefined),.,.,.,-54,.
COC(=O)[C@]12CCCCC=C1N(Cc1ccccc1)C(=O)[C@H](CC(=O)NCCc1ccccc1OC)C2,.,/,?,.,/
SMILES,ATXN2 expr inh,USP2a inh,S2 tox,IL1B secr inh,USP1 inh
O=C(Nc1ccc2c(c1)OCCO2)c1ccccc1,.,.,.,.,.
CC(C)OC(=O)/C(C#N)=C/c1cn(C)c2ccccc12,.,.,.,-54,.
CCCCOCCCNC(=O)C[C@@H]1C[C@@]2(C(=O)OC)CCCCC=C2N(Cc2ccc(Cl)cc2Cl)C1=O,?,/,/,-59,/
Cc1ccc(NC(=O)CCl)cc1S(=O)(=O)N1CCCCCC1,?,.,?,-87,.
Cc1cc(C(=O)NC2CCCCCCC2)ccc1[N+](=O)[O-],.,/,.,.,.
CCCCNC(=O)C[C@@H]1C[C@@]2(C(=O)OC)CCCCC=C2N(Cc2ccc(Cl)cc2Cl)C1=O,?,/,32µM,.,/
COCCCNC(=O)Cn1cc(/C=C(\C#N)C(=O)NC2CC2)c2ccccc21,/,.,.,.,.
CC(=O)NC(c1ccc(C(C)C)cc1)c1c(O)ccc2ccccc12 (centres undefined),.,/,.,-75,.
Cc1ccc(Cn2ccc(NC(=O)c3nn(C)cc3[N+](=O)[O-])n2)cc1,.,.,.,-101,.

# Screening results as filed in PubChem.
